PostGolgi ctrl: yeast control strain growth, post-Golgi counter-screen; actives 5% (n = 98,000); efflux-deficient yeast background strain, growth absorbance A615, 16 h; inhibition, % at 10 µM
CYP2C9 activ: increases human cytochrome P450 2C9 activity | activation factor at 5 µM | AID 1024 | recombinant CYP2C9, luciferin-H conversion, luminescence; stronger effect = higher value; factor 1 = untreated enzyme, 0 = blocked | actives 1.4% (n = 96,000) | P11712;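 active = activation factor of 2 or more for CYP2C9 at a 5 µM dose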;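 also: 0 = sulfaphenazole-blocked wells and 1 = vehicle-only wells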
PostGolgi yeast: growth inhibition of a yeast mutant, post-Golgi transport screen; inhibition, % at 10 µM; post-Golgi transport phenotypic cell assay; AID 739; actives 0.9% (n = 98,000);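 also: yeast cells grown in 1536-well plates; yeast grown about 18 h at 30C before absorbance read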
CYP2C19 inhib: blocks human cytochrome P450 2C19. actives 21% (n = 96,000). CYP2C19 Supersomes, luciferin-H EGE luminescence, 30 min. P33261. inhibition, % at 5 µM;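 active = CYP2C19 inhibition above a set limit at 5 µM in the primary screen, cut at about 50% in these data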;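 also: plate controls were negative control wells for no effect and 2.5 mM tranylcypromine positive control for full effect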
Target sequence (P33261 whole entry, looked up): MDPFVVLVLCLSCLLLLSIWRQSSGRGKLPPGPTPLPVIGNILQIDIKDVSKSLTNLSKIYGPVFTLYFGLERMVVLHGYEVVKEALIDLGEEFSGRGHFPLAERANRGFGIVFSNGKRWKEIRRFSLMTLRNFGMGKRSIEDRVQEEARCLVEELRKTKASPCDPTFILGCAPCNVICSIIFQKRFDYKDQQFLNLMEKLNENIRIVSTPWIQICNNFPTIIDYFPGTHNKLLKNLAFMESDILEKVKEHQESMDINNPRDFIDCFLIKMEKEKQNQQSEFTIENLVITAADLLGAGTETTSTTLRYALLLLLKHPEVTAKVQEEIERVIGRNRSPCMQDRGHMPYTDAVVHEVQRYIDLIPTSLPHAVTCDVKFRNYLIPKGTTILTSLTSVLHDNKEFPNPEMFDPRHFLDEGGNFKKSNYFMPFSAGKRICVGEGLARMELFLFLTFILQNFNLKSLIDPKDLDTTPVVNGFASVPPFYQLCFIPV
CYP2C19 activ: cytochrome P450 2C19 (human) activation; recombinant CYP2C19, luciferin-H EGE luminescence; stronger effect = higher value; 0 = fully inhibited enzyme, 1 = untreated enzyme; activation factor at 5 µM; 96,000 tested, under 10 active;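 active = activation factor of at least 2 at 5 µM in the primary screen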;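 also: 0 = wells with 2.5 mM tranylcypromine and 1 = vehicle-only wells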
CYP2C9 inhib: human CYP2C9 inhibition; P11712; CYP2C9 Supersomes, luciferin-H conversion, luminescence; inhibition, % at 5 µM; actives 20% (n = 96,000);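 active = blocking of liver enzyme CYP2C9 beyond about 50% at 5 µM, limit read from the data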
* = called active by the depositor; x = no result given. Only a sample is shown. Rule as the data show it, unless noted: active = inhibition above about 30%; inactive = the rest.

SMILES | PostGolgi ctrl | CYP2C9 activ | PostGolgi yeast | CYP2C19 inhib | CYP2C19 activ | CYP2C9 inhib
CCOC(=O)N1CCN(CC(=O)Nc2ccc(Oc3ccccc3)cc2)CC1 | 32* | 0.8 | 4 | 17 | 0.8 | 21
CCOc1ccc(C(C)=O)cc1Cn1nc(C(=O)O)c2ccccc2c1=O | 13 | 0.9 | 0 | 2 | 1 | 5
O=C(OCc1cc(Cl)ccc1OC(F)F)c1cc(S(=O)(=O)O)ccc1O | 6 | 0.3 | -17 | 3 | 1 | 73*
Cc1c(NC(=O)c2ccc3c(c2)OCO3)cccc1-c1nc2ccccc2o1 | 17 | 0.3 | -3 | 50 | 0.5 | 69*
Cn1c(SCC(=O)NCCc2ccccc2)nnc1-c1ccco1 | 1 | 1.1 | 5 | -7 | 1.1 | -15
CCC(C(=O)Nc1nccs1)c1ccccc1 (configuration not stated) | 0 | 0.9 | -3 | 69* | 0.3 | 9
O=C(NCc1ccccc1)NC1(C(=O)N2CCOCC2)CCCCC1 | -6 | 0.9 | 10 | -2 | 1 | 5
CC(C(=O)Nc1nc2ccccc2[nH]1)N1C(=O)C2CC=CCC2C1=O (configuration not stated) | 25 | 0.7 | 2 | 14 | 0.9 | 34
OCc1ccccc1OCCOc1ccc(Cl)c2cccnc12 | 9 | 2.1* | -3 | 40 | 0.6 | -113
O=C(c1ccc(S(=O)(=O)N2CCC(c3nc4ccccc4[nH]3)CC2)cc1)N1CCOCC1 | 0 | 0.6 | 0 | 47 | 0.5 | 35
O=C(N/N=C/c1cccs1)c1ccccn1 | 8 | 1.1 | -3 | -17 | 1.2 | -12
CCc1cc2c(=O)nc3n(c2s1)Cc1ccccc1/C3=C(/O)c1cccc([N+](=O)[O-])c1 | 16 | 0.5 | 1 | -13 | 1.1 | 52*
CSc1nncc(=O)[nH]1 | 0 | 1.1 | -3 | -9 | 1.1 | -13
N#Cc1nc(COc2ccccc2)oc1N1CCCCCC1 | 13 | 0.8 | -2 | 15 | 0.9 | 23
CN(CC(=O)NCc1ccccn1)S(=O)(=O)c1ccc(Cl)cc1 | 21 | 1.1 | 6 | 8 | 0.9 | -10
N=c1c2c3c(sc2nc2n1CCC2)CCCC3 | 11 | 1.1 | -10 | -18 | 1.2 | -6
CC(C)(Oc1ccc(Br)cc1)C(=O)N1CCc2ccccc21 | -2 | 0.8 | 2 | 21 | 0.8 | 18
Cc1ccc(CN2CCN(CC(=O)NCc3ccc(Cl)cc3)C2=O)cc1 | 5 | 0.7 | -6 | 36 | 0.6 | 35
Cc1ccccc1NC(=O)c1ccc(-n2cncn2)nc1 | 20 | 0.2 | -5 | 99* | 0 | 85*
O=C(NC1CCSC1=O)c1cccc(C(=O)NC2CCSC2=O)c1 (configuration not stated) | 25 | 0.9 | -3 | 6 | 0.9 | 5
O=C(COc1ccc(Cl)cc1)NCCCn1ccnc1 | -3 | 0.1 | 3 | 99* | 0 | 90*
CCCCCCc1ccc(-c2ncc(N)cn2)cc1 | 32* | 0.8 | -1 | 3 | 1 | 23
COc1cc(C2Nc3ccc4ncccc4c3C3=C2C(=O)CCC3)cc(OC)c1O (configuration not stated) | 3 | 0.2 | 4 | 40 | 0.6 | 83*
Cc1ccc(C)c(NC(=S)NNC(=O)c2csc3c2CCC(C)C3)c1 (configuration not stated) | -3 | 0.5 | 1 | 86* | 0.1 | 53*
COc1ccc2cc(CN(CC3COCCO3)S(=O)(=O)c3c(C)cc(C)cc3C)c(=O)[nH]c2c1 (configuration not stated) | 19 | 0.8 | 3 | 21 | 0.8 | 20
SMILES | PostGolgi ctrl | CYP2C9 activ | PostGolgi yeast | CYP2C19 inhib | CYP2C19 activ | CYP2C9 inhib
O=C(NCc1ccco1)c1cccc(S(=O)(=O)N2CCCCC2)c1 | -1 | x | 3 | x | x | x
O=C(Cn1cnc2c(cnn2-c2ccccc2)c1=O)N1CCCc2ccccc21 | -1 | 1.1 | 6 | -3 | 1 | -5
O=C(CSc1ncn[nH]1)Nc1c(F)cc(F)cc1Br | 0 | 1 | -1 | 16 | 0.8 | -2
COc1ccc(C(=O)NCc2ccc(N3CCN(C(=O)OC(C)(C)C)CC3)cc2)cc1 | 13 | 0.8 | -3 | 1 | 1 | 19
O=C(NCCOc1ccccc1)C1CCCN1C(=O)c1cccs1 (configuration not stated) | 34* | x | 2 | x | x | x
COc1cccc(N2CCN(C(=O)c3[nH]c(C)c(C(C)=O)c3C)CC2)c1 | -4 | 0.7 | 20 | 23 | 0.8 | 34
